Test results as given in PubChem BioAssay (NCATS).
Results filed as inconclusive are left out. A number with no mark means an inactive call. Calls follow the shape of the dose curve; as a rule, active = well fitted activation curve with a large enough effect; inconclusive = small, poorly fitted or top-dose-only effect; inactive = no such curve, though single readings can be large or run the other way.

assay: Validation screen for small molecules that induce genotoxicity in human embryonic kidney (HEK293T) cells expressing luciferase-tagged ELG1 (AID 493106); conditions: luminescence; series mostly up to 46.1 µM; activity change, positive = ELG1 induction: at the top concentration; also: 0% is about no effect
How it was run: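 Luminescence from an ELG1-luciferase fusion serves as the read-out, rising when genetic stress elevates ELG1 protein. HEK293T reporter cells (2,000 per well) received 23 nL compound, incubated 16 hr at 37 °C, then ONE-Glo for 30 min at room temperature.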

Compound	activity change, positive = ELG1 induction [%]
CC(C)[N+](C)(CCOC(=O)C1c2ccccc2Oc2ccccc21)C(C)C	-6.59
CC1=NS(=O)(=O)c2cc(Cl)ccc2N1	-11.8
NC1=NCC2c3ccccc3Cc3ccccc3N12 (stereo unspecified)	-7.13
CNCCC(Oc1ccccc1OC)c1ccccc1 (stereo unspecified)	-8.64
C[N+](C)(C)CCOC(=O)CCC(=O)OCC[N+](C)(C)C	-5.51
C[C@@H](O)[C@H]1C(=O)N2C(C(=O)O)=C(SCCN=CN)C[C@H]12	-5.33
CCN1CCC[C@H]1CNC(=O)c1c(O)c(Cl)cc(Cl)c1OC	-7.94
CC(C)COCC(CN(Cc1ccccc1)c1ccccc1)N1CCCC1 (stereo unspecified)	2.47
CC(C)(Oc1ccc(CCNC(=O)c2ccc(Cl)cc2)cc1)C(=O)O	-5.72
CN1C(=O)CC[C@H]1c1cccnc1	-6.68
Cc1nc2ccccn2c(=O)c1CCN1CCC(C(=O)c2ccc(F)cc2)CC1	-8.94
CSc1ccc(C(=O)c2[nH]c(=O)[nH]c2C)cc1	1.62
C[C@]12CC[C@@H]3c4ccc(O)cc4C[C@@H](CCCCCCCCCS(=O)CCCC(F)(F)C(F)(F)F)[C@H]3[C@@H]1CC[C@@H]2O (stereo partly specified)	-11.7
CC(=O)[C@@]1(O)CC[C@H]2[C@@H]3CCC4=CC(=O)CC[C@]4(C)[C@H]3CC[C@@]21C	-11.2
O=C(CCNNC(=O)c1ccncc1)NCc1ccccc1	-5
COCCc1ccc(OCC(O)CNC(C)C)cc1 (stereo unspecified)	-7.94
Cc1cccc(C)c1NC(=O)C(C)N (stereo unspecified)	-8.34
CCCOc1ccccc1-c1nc2n[nH]nc2c(=O)[nH]1	-0.15
NC(=O)c1ncn([C@@H]2O[C@H](CO)[C@@H](O)[C@H]2O)c1O	-1.81
CCc1cccc(N(C)C(N)=Nc2cccc3ccccc23)c1	-16.3
Cc1nc2sccn2c(=O)c1CCN1CCC(=C(c2ccc(F)cc2)c2ccc(F)cc2)CC1	-10.7
